Results filed as inconclusive are left out. Entries that show only a call come without a potency. Calls of active or inactive are those of the source. Calls follow the shape of the dose curve; as a rule, active = well fitted inhibition curve with a large enough effect; inconclusive = small, poorly fitted or top-dose-only effect; inactive = flat fitted curve, though single readings scatter.
These compounds were tested against Calcium and integrin-binding protein 1 (Homo sapiens) (UniProt Q99828) (assay: Primary qHTS for Identification of Calcium Integrin Binding Protein 1 (CIB1) Competitor (AID 1508620;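 also: GST tagged CIB1 binding a fluorescein labelled alphaIIb integrin peptide tracer; top concentration of the series differs between compounds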)). Conditions: CIB1-GST / FITC-alphaIIb peptide fluorescence polarization; series mostly up to 114 µM.
Chain of Calcium and integrin-binding protein 1 (Homo sapiens) (Q99828 whole entry, looked up): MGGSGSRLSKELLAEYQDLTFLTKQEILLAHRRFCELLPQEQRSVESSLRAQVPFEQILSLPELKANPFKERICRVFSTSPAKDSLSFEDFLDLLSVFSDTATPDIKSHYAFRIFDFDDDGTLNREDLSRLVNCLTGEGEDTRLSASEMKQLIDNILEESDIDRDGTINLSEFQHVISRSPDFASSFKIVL
Description: Assay Provider: Ulhas P. Naik, PhD Sidney Kimmel Medical College Thomas Jefferson University, Philadelphia, PA Primary function of platelets is to maintain hemostasis. At the site of vascular injury, platelets adhere to adhesive proteins such as collagen and von Willebrand factor. Adherent platelets are activated and generate soluble platelet agonists such as thrombin, ADP and thromboxane A2. Following exposure of circulating platelets to these agonists, results in platelet shape change, granule secretion and activation of platelet integrin alphaIIb-beta3. Ligand binding to activated integrin alphaIIb-beta3 triggers outside-in signaling, leading to platelet aggregation, stabilization of platelet plug, and clot retraction. Upon atherosclerotic plaque rupture also causes platelet plug formation, which underlies a number of cardiovascular diseases such as myocardial infraction and stroke. A number of anti-platelet drugs such as aspirin, clopidogrel, prasugrel, vorapaxar, and eptifibatide are currently available to prevent the thrombotic complications. However, these anti-platelet agents have several limitations including inherent variability in individual responses, developing resistance, and serious bleeding side effects. For these reasons they are not suitable for long-term protection. Based on the experiences with current anti-platelet drugs, it appears that the most useful therapeutic approach is to intersect the secondary responses such as integrin outside-in signaling or recruitment of platelets by TxA2 and secreted ADP. Compounds, which can largely preserve the primary hemostatic function of platelets but inhibit secondary response will be most desired therapeutic agents for treatment of cardiovascular disease. CIB1 is a calcium integrin binding protein, which specifically interact with the alphaIIb subunit of integrin alphaIIb-beta3. Binding of CIB1 to alphaIIb regulates the outside-in signaling in platelets, which is needed for thrombus stabilization and thrombus growth. […] Therefore, we propose that discovery of a small molecule that can prevent the association of CIB1 and alphaIIb-beta3 will be a potential anti-platelet agent that can block the thrombus formation without undue effect on hemostasis. Reference: [1] Naik MU, Nigam A, Manrai P, et al. CIB1 deficiency results in impaired thrombosis: the potential role of CIB1 in outside-in signaling through integrin alpha IIb beta 3. J Thromb Haemost.
PROTOCOL TABLES SEQUENCE No. (1, 2, 3, etc.); […] (e.g., Cells, Incubation, Reagent, etc.); VALUE and DESCRIPTION. 1; Reagent; 3 uL; Protein or buffer (4/3x) 2; Compound; 46 nL; Control inhibitor / compound library 3; Time; 15 min; Room temperature incubation 4; Reagent; 1 uL; Fluorescent labeled peptide (4x) 5; Time; 1000 rpm; Centrifuge 6; Time; 15 min; Room temperature incubation 7; Detection; Ex 480/ Em 540; ViewLux Fluorescence Read NOTES (numbers refer to sequence above) 1; Protein Mixture: C1B1-GST (final concentrations of 1 uM). […] 3; Room temperature incubation. 4; Fluorescent Labeled Peptide: FITC-aIIb (final concentration of 100 nM). Sequence of alphaIIb peptide: Acetyl-[…]-FITC (purity is 95.83%). 5; Centrifuge 1000 rpm (164 g) for 15 seconds. 6; Room temperature incubation. 7; ViewLux Fluorescent Polization Read: excitation = 480(20) / emission = 540(25) S and P; FITC Dichroic mirror.
For `N#Cc1cn([C@@H]2O[C@H](CO)[C@H](O)[C@@H]2O)c2ncnc(N)c12`, the Potency was “inactive”. `NC(=O)[C@@H](CC1CC1)[C@@H](CCC(F)(F)F)C(=O)N[C@H]1N=C(c2ccccc2)c2cccc(F)c2NC1=O` was tested, and the Potency was “inactive”. In the case of `CC(=O)OC[C@]12C[C@H](OC(=O)CC(C)C)C(C)=C[C@H]1O[C@@H]1[C@H](O)[C@@H](OC(C)=O)[C@@]2(C)[C@@]12CO2`, the Potency is reported as “inactive”. `CN1C(=O)C(Cc2ccc3ccccc3c2)N=C(c2ccc(O)cc2)c2cc(Cl)ccc21` (stereo not given) was tested, and the Potency was “inactive”. In the case of `CC1=CC(=O)[C@@H](O)[C@@]2(C)C1C[C@H]1OC(=O)[C@H](O)[C@@]3(O)[C@@H](C)[C@@H](O)[C@H](O)C2[C@@]13C` (stereo not given in full), the Potency is reported as “inactive”. In the case of `C=C1[C@@H](C)C2[C@H](Cc3ccccc3)NC(=O)[C@@]23C(/C=C/C[C@H](C)C[C@@](C)(O)/C=C/[C@@H]3OC(C)=O)[C@@H]1O` (stereo not given in full), the Potency is reported as “inactive”. `CC1=CC2/C=C(\C)CCC(O)C(O)/C=C/C(=O)C23C(=O)NC(CC(C)C)C3C1C` (stereo not given) was tested, and the Potency was “inactive”. For `Cc1sc2c(c1C)C(c1ccc(Cl)cc1)=N[C@@H](CC(=O)Nc1ccc(O)cc1)c1nnc(C)n1-2`, the Potency was “inactive”. In the case of `C[C@]12CC[C@H]3[C@@H](CCC4=C/C(=N/OCC(=O)O)CC[C@@]43C)[C@@H]1CC[C@@H]2O`, the Potency is reported as “inactive”. In the case of `C/C=C1/CN2CC[C@]34C(=Nc5ccc(OC)cc53)C2C[C@@H]1C4(CO)C(=O)OC` (stereo not given in full), the Potency is reported as “inactive”. For `CNC(=O)c1cc(C#N)cc(C)c1NC(=O)c1cc(Br)nn1-c1ncccc1Cl`, the Potency was “inactive”. With `COC1CC(O[C@H]2CC[C@]3(C)C4CC[C@]5(C)[C@@H](C6=CC(=O)OC6)[C@@H](OC(C)=O)C[C@]5(O)C4CC[C@@H]3C2)OC(C)C1O` (stereo not given in full) the Potency was “inactive”. `CN1C(=O)N(c2ccc(C#N)c(C(F)(F)F)c2)C(=O)[C@@]1(CO)c1ccccc1` was tested, and the Potency was “inactive”. `c1ccc([C@@H]2C[C@H]2NC2CCNCC2)cc1` was tested, and the Potency was “inactive”. `CC(=O)O[C@H]1C[C@]2(O)[C@@H]3CC[C@@H]4C[C@@H](O)CC[C@]4(C)[C@H]3CC[C@]2(C)[C@H]1c1ccc(=O)oc1` was tested, and the Potency was “inactive”. With `CC1CCCCCC(=O)c2c(O)cc(O)cc2CC(=O)O1` (stereo not given) the Potency was “inactive”. For `Cc1cccc(NC(=O)NC2N=C(c3ccccc3)c3ccccc3N(CC(=O)c3ccccc3C)C2=O)c1` (stereo not given), the Potency was “inactive”. With `Cc1sc2c(c1C)C(c1ccc(Cl)cc1)=NC(CC(=O)OC(C)(C)C)c1nnc(C)n1-2` (stereo not given) the Potency was “inactive”. In the case of `C=C1C(=O)OC2/C=C(\COO)CC/C=C(\COC(C)=O)CC(OC(=O)C(C)CC)C12` (stereo not given), the Potency is reported as “inactive”. With `CC1(C)C(=O)N(c2ccc(C#N)c(C(F)(F)F)c2)C(=S)N1c1ccc(C(N)=O)c(F)c1` the Potency was “inactive”. `Fc1cc(F)c2c(c1)[C@H]1C=CC[C@H]1C(c1cccnc1)N2` (stereo not given in full) was tested, and the Potency was “inactive”. For `CS[C@]1(CO)C(=O)N2[C@H]3C(=CC=C[C@@H]3O)C[C@@]2(SC)C(=O)N1C`, the Potency was “inactive”. In the case of `COc1cc2c(c(OC)c1OC)-c1ccc(SC)c(=O)cc1[C@@H](NC(C)=O)CC2`, the Potency is reported as “inactive”. For `O=C(NCCN1CCC2(CC1)C(=O)NCN2c1cccc(F)c1)c1ccc(F)c(F)c1`, the Potency was “inactive”. In the case of `COC1CC(O[C@H]2CC[C@@]3(C)C(CCC4C3CC[C@]3(C)[C@@H](C5=CC(=O)OC5)CC[C@]43O)C2)OC(C)C1O` (stereo not given in full), the Potency is reported as “inactive”. In the case of `COC(=O)C1=COC(C)C2CN3CCC4(C(=O)Nc5ccccc54)C3CC12` (stereo not given), the Potency is reported as “inactive”. In the case of `CCC1(O)CCC2C3CCC4=CC(=O)CCC4C3CCC21CC` (stereo not given), the Potency is reported as “inactive”. With `OC(CNc1ccccc1)Cn1c2ccc(Br)cc2c2cc(Br)ccc21` (stereo not given) the Potency was “inactive”. For `CC(=O)O[C@H]1CC[C@H]2[C@@H]3CC[C@H]4CC(=O)C=C(C)[C@]4(C)[C@H]3CC[C@]12C`, the Potency was “inactive”. With `C[C@@H]1O[C@@H](OC2CCC3(C=O)C(CCC4C3CCC3(C)C(C5=CC(=O)OC5)C(O)CC43O)C2)[C@H](O)[C@H](O)[C@H]1O[C@@H]1O[C@H](CO)[C@@H](O)[C@H](O)[C@H]1O` (stereo not given in full) the Potency was “inactive”. For `C[C@@H](CN1CCC2(CC1)C(=O)NCN2c1cccc(F)c1)NC(=O)c1ccc(Br)cc1`, the Potency was “inactive”. `CC(=O)N1N=C(c2ccc(N)cc2)c2cc3c(cc2C[C@H]1C)OCO3` was tested, and the Potency was “inactive”. For `CN1CCCCC1Cn1cc(C(=O)c2cc([N+](=O)[O-])ccc2I)c2ccccc21` (stereo not given), the Potency was “inactive”. In the case of `C[C@H]1CN(CC[C@H](O)C2CCCCC2)CC[C@@]1(C)c1cccc(O)c1`, the Potency is reported as “inactive”. `CC(C)OC(=O)c1ccnc2cc(C(OCCN3CCCCC3)c3ccccc3Cl)sc12` (stereo not given) was tested, and the Potency was “inactive”. With `C[C@@H]1[C@H](O)[C@@H](C)/C=C/C=C/CC/C=C/C=C/C=C/C=C/[C@H](O[C@H]2O[C@@H](C)[C@H](O)[C@@H](N)[C@H]2O)C[C@@H]2O[C@](O)(C[C@@H](O)[C@H](O)CC[C@@H](O)C[C@@H](O)C[C@@H](O)CC(=O)O[C@H]1C)C[C@H](O)[C@H]2C(=O)O` the Potency was “inactive”. In the case of `c1ccc(C2(c3ccccc3)OC[C@@H]([C@H]3CCCCN3)O2)cc1`, the Potency is reported as “inactive”. In the case of `CN=C(NS(=O)(=O)c1ccc(Cl)cc1)N1C[C@H](c2ccccc2)C(c2ccc(Cl)cc2)=N1`, the Potency is reported as “inactive”. In the case of `CO/C1=C\C(C)=C\[C@@H](C)[C@@H](O)[C@@H](C)C/C(C)=C/C=C/[C@H](OC)[C@@H]([C@@H](C)[C@@H](O)[C@H](C)[C@@]2(O)C[C@@H](O)[C@H](C)[C@@H](C(C)C)O2)OC1=O`, the Potency is reported as “inactive”. In the case of `C[C@@H](CN1CCC(n2c(=O)[nH]c3cc(Br)ccc32)CC1)NC(=O)[C@@H]1C[C@H]1c1ccccc1`, the Potency is reported as “inactive”.
